Shown are actives, neighbours in structure and some others; about 8.7% of the full set was active somewhere.
Pf growth 96h: P. falciparum growth inhibition at 96 hour, primary screen for plastid delayed-death inhibitors. P. falciparum luciferase reporter growth, 96 h. Potency, µM (highest dose often 28.7 µM), most hits filed as inhibitors. 6.9% of 320,000 active. AID 504834
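Compounds incubated with erythrocytes infected by luciferase-expressing P. falciparum (2% hematocrit, 0.05% parasitemia final) for 96 hours, 37 C in 5% CO2. Growth inhibition scored as decreased luciferase luminescence.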
Pf growth 48h: P. falciparum growth inhibition at 48 hours (one generation); P. falciparum luciferase growth in erythrocytes, 48 h; Potency, µM (series often up to 28.7 µM), usual class: inhibitors; AID 504832; 5.9% of 310,000 active
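First compound was added to culture medium, then infected red cells at 0.1% parasitemia and 2% hematocrit (final). After incubation at 37 C under 5% CO2, luciferase detection reagent was dispensed and light output recorded.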
Vaccinia Venus: vaccinia inhibition (Venus reporter). Vaccinia virus Venus reporter expression, fluorescence. Potency, µM (titrated, usually from 36.5 µM), actives largely listed as inhibitors. 0.46% of 330,000 active. AID 720580; calls by dose curve; tested in A549 cells; note: nearly all actives have a fitted effect of over 30% in size
AMA1 RON2 block: inhibitors of Plasmodium falciparum AMA1-RON2 interaction; AlphaScreen AMA1-biotinylated RON2 peptide binding; Potency, µM (titrated, usually from 58.2 µM), usual class: inhibitors; 0.2% of 360,000 active; AID 720542; note: nearly all actives have a fitted effect of over 45% in size
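AMA1 (3D7) with his tag at 25 nM final met compounds first, then biotinylated RON2 peptide at 25 nM; detection used donor plus acceptor beads, 10 µg/mL apiece, read by AlphaScreen after 30 min at room temperature.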
Vaccinia mCherry: inhibitors of vaccinia virus infection (mCherry reporter signal) | AID 720579 | Potency, µM (highest dose often 36.5 µM), actives largely listed as inhibitors | 0.63% of 310,000 active | Vaccinia virus mCherry reporter infection, fluorescence; calls by dose curve; tested in A549 cells; note: nearly all actives have a fitted effect of over 35% in size
Hits are given with their value; 0 = inactive; ? = inconclusive; - = not tested or not shown; [ ] = remark or other dose. Unless noted, calls come from the whole dose curve; as a rule, active = well fitted curve in the direction sought with a large enough effect; inconclusive = small, poorly fitted or top-dose-only effect, or another doubt; inactive = no such curve, though single readings can be large; an effect the other way counts as inactive or inconclusive.

SMILES	Pf growth 96h	Pf growth 48h	Vaccinia Venus	AMA1 RON2 block	Vaccinia mCherry
CCOC(=O)c1c(CNCCN(CC)CC)n(C)c2cc(Br)c(OC)cc12	0	-	0	0	-
CSCCCNC(=S)N1CCN(S(=O)(=O)c2cccc(C(F)(F)F)c2)CC1	0	10µM	0	0	0
CCn1c(SCC(=O)N2CCCC2)nnc1-c1ccc(S(=O)(=O)N2CCCCCC2)cc1	?	9.28µM	-	0	-
CNC(=O)c1c(NC(=O)c2ccc(S(=O)(=O)N3CCCC3)cc2)sc2c1CCN(C(C)C)C2	?	2.6µM	-	-	-
COc1ccccc1N=C1SC(C(=O)Nc2ccccc2OC)CC(=O)N1C (stereo not given)	-	-	0	-	0
COc1ccc(-n2nc3ccc(NC(=O)c4cc5ccccc5o4)cc3n2)cc1Cl	-	-	0	-	0
COc1ccccc1CNS(=O)(=O)c1cnc(N)nc1	-	-	0	-	0
CSc1ncc(C(=O)Nc2ccccc2C)c(C)n1	0	0	0	0	0
CC[C@H](CC[C@@H](C)[C@H]1CC[C@H]2[C@@H]3CC=C4C[C@@H](O)CC[C@]4(C)[C@H]3CC[C@]12C)C(C)C	-	-	0	-	0
CC(C)c1ccc(CNc2nc(-c3ccco3)nn2S(=O)(=O)c2ccc3ccccc3c2)cc1	-	-	0[7.34 µM]	-	0[7.34 µM]
Cc1ccc(S(=O)(=O)NCC(=O)N(c2ccccc2)C(C(=O)NCc2ccccc2)c2ccco2)cc1 (stereo not given)	13µM	0	?	0	0
N#Cc1ccc(-c2ccc(OCC(O)Cn3nnc4ccccc43)cc2)cc1 (stereo not given)	?	?	0	0	?
Cc1nn(-c2ccccc2)c2c1N(CC(=O)N1CCN(c3ccccc3F)CC1)C(=O)CS2	-	-	0	-	0
Cc1nc(NCC(=O)c2c[nH]c3ccccc23)sc1C	-	-	0	-	0
COc1ccc(C)cc1NC(=O)CN(c1cc(C(F)(F)F)ccc1Cl)S(C)(=O)=O	-	-	0	-	0
O=C(Nc1ccccc1O)c1ccc(Cl)cc1	?	5.9µM	0	0	0
COCc1c(C(=O)N(C)Cc2ccccc2N2CCCC2)oc2ccccc12	9.3µM	?	0	?	0
CCOC(=O)c1c(NC(=O)CC)sc(C(=O)N2CCCCC2)c1C	13µM	-	0	0	0
CCc1ccc(OCC2c3cc(OC)c(OC)cc3CCN2C(=O)Cc2ccc(OC)c(OC)c2)cc1 (stereo not given)	-	-	?	-	35µM
COc1cccc(CN2CCN(C(=O)c3cc(-c4cccnc4)nc4ccc(C)cc34)CC2)c1	?	9.3µM	0	0	?
CCOc1ccc(NC(=O)Cn2cc(C(=O)CC)c3ccccc32)cc1	0	0[0.00184 µM]	-	0	-
COc1ccc(Cn2c(=O)[nH]c3cc(C(=O)N4CCN(c5ccccc5OC)CC4)ccc3c2=O)cc1	0	3.3µM	0	0	?
O=S(=O)(c1cccc(C(F)(F)F)c1)N1CCN(C(=S)NCc2ccco2)CC1	2.3µM	4.7µM	0	0[11.6 µM]	0
CCN1C(=O)C(O)(CC(=O)c2ccc3c(c2)OCCO3)c2ccccc21 (stereo not given)	0	-	0	0	0
CC(C)c1nnc(NC(=O)c2cccs2)s1	0	0	0	0	0
SMILES	Pf growth 96h	Pf growth 48h	Vaccinia Venus	AMA1 RON2 block	Vaccinia mCherry
CC(C)N1CCC2(CC1)Oc1ccc(Br)cc1C1CC(c3cccnc3)=NN12 (stereo not given)	13.1µM	?	-	0	-
Cc1ccc2c(c1)c1c3n2CCN(C(=O)Cn2c(-c4ccccc4)noc2=O)C3CCC1 (stereo not given)	9.3µM	0.19µM	-	0	-
COC(=O)C1C(O)C(C)C(O)C(C)/C=C\C=C(/C)C(=O)Nc2c(C)c(OC(C)=O)c3c(c2O)C(=O)C(C)=C2OCOC(=C23)/C(C)=C/C(C)(O)C(O)C(C)C1O (stereo not given)	9.28µM	11.7µM	-	0	-
Cc1ccc(C)c(CN2CCC3(CCC(CNC(=O)c4ccnn4C)O3)CC2)c1 (stereo not given)	-	-	0	-	0
CCCCNC(=O)CSc1nnc(-c2ccc(S(=O)(=O)N3CCCC3)cc2)n1C	0	?	0	0	0
COc1ccc(-n2nnc3c(SCC(=O)c4ccccc4)ncnc32)cc1	1.9µM	0	0	0	-
COc1cc(C(=O)N/N=C/C23CC[C@@H](O)CC2(O)CC[C@@H]2[C@@H]3CCC3(C)C(C4=CC(=O)OC4)CCC23O)ccc1O (stereo not given in full)	0	0	?	0	10µM
CN(C)CCNC(=O)c1onc(CSc2ccncc2)c1C(=O)NCCN(C)C	-	-	0	0	0
O=C(CCc1nnc(-c2ccc(-c3ccccc3)cc2)o1)NCCc1ccccn1	?	0	0	0	0
